In PubChem BioAssay (EPA / NIEHS) one finds AC50 and outcome data, which are given here for 22 compounds.

The source made the active and inactive calls. Rule for the calls: active = hit-call score of the fitted dose curve at least 0.9, where 1 is the maximum; inactive = score below 0.9.

A short description of test [1]: APR_HepG2_CellCycleArrest_24hr: Apredica 24-hour HepG2 Assay for Cell Cycle Arrest (AID 2282905).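 Note: cell cycle arrest scored as ratio of 2N to 4N nuclear DNA content.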 Particulars: imaging, actives raise or lower the signal. The procedure, abridged:
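Step one: dose HepG2 with test compounds, 0.39–200 uM, 0.5% DMSO, 24 hr. Step two: fix, permeabilize, stain nuclei with Hoechst 33342. Step three: image six fields per well at 20x, quantify DNA content, fit bidirectionally relative to DMSO.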

Test [2] in a line: APR_HepG2_NuclearSize_24hr: Apredica 24-hour HepG2 Assay for Nuclear Size (AID 2282907). Particulars: high-content imaging, actives raise or lower the signal. The procedure, abridged:
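After fixation and permeabilization, 24-hr-treated HepG2 cells were stained with Hoechst 33342 and imaged on an ArrayScan (20x). Doses spanned 0.39–200 uM in duplicate. Nuclear diameter changes in either direction were fitted relative to 0.5% DMSO controls.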

Test [3] in a line: APR_HepG2_CellLoss_24hr: Apredica 24-hour HepG2 Assay for Cell Loss (AID 2282908).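 For AC50: fit in both directions so a hit may be cell loss or gain.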 Particulars: high-content imaging. The procedure, abridged: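 Duplicate wells received compound at ten concentrations (0.39–200 uM; final DMSO 0.5% v/v). After fixation with formaldehyde, nuclei stained with Hoechst 33342 were imaged at 20x. Loss or gain of cell count was fitted relative to DMSO controls.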

Test [4] in a line: APR_HepG2_MitoticArrest_24hr: Apredica 24-hour HepG2 Assay for Mitotic Arrest (AID 2282910). Particulars: high-content imaging, actives raise or lower the signal. The procedure, abridged: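 High-content imaging of fixed HepG2 cells labeled with Hoechst 33342 and anti-phospho-histone H3, after 24 h treatment. Ten concentrations 0.39 to 200 uM in duplicate, final DMSO 0.5%; changes fitted both directions relative to DMSO.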

Test [5] can be described thus: APR_HepG2_MitoMembPot_24hr: Apredica 24-hour HepG2 Assay for Mitochondrial Membrane Potential (AID 2282911). The following applies: imaging, actives raise or lower the signal. A digest of the protocol: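 Human hepatoma HepG2 cultures received ten compound concentrations up to 200 uM for 24 hr. Membrane-potential dye signal, captured by automated fluorescence microscopy, was scored for gain or loss against DMSO controls.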

A short description of test [6]: APR_HepG2_MitoMass_24hr: Apredica 24-hour HepG2 Assay for Mitochondrial Mass (AID 2282912). Particulars: high-content imaging, actives raise or lower the signal. The procedure, abridged:
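Readout: fluorescence of MitoTracker Red CMXRos (250 nM, added 30 min pre-fixation) in fixed HepG2 cells imaged by HCS. Exposure lasted 24 hr at 0.39–200 uM; increases and decreases were both fitted relative to DMSO.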

The nature of test [7]: APR_HepG2_p53Act_24hr: Apredica 24-hour HepG2 Assay for p53 Activation (AID 2282913).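 Note: p53 protein immunofluorescence averaged per cell in HepG2 with Hoechst nuclei.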 Particulars: high-content imaging, actives raise or lower the signal. A digest of the protocol:
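Automated fluorescence imaging quantifies p53 immunostaining in HepG2 cells after a 24 hr exposure (0.39–200 uM, duplicate, 0.5% DMSO). Nuclei are located by Hoechst 33342 staining.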

A short description of test [8]: APR_HepG2_CellCycleArrest_72hr: Apredica 72-hour HepG2 Assay for Cell Cycle Arrest (AID 2282914). Particulars: high-content imaging, actives raise or lower the signal. The procedure, abridged: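 Cell cycle arrest in HepG2 was scored from nuclear DNA content after 72 hr compound treatment (0.39–200 uM). Activity, either gain or loss, was fitted against the DMSO baseline.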

Test [9] is described as follows: APR_HepG2_CellLoss_72hr: Apredica 72-hour HepG2 Assay for Cell Loss (AID 2282915). The following applies: high-content imaging. A digest of the protocol:
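Cell number comes from Hoechst 33342-labelled nuclei, imaged at 20x after 3.7% formaldehyde fixation. Dosing was 0.39–200 uM, ten concentrations in duplicate, 0.5% DMSO final, for 72 h. Bidirectional fit relative to DMSO baseline.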

As for `Clc1nc(Cl)c(Cl)c(Cl)c1Cl`, the AC50 in test [1] is 40 µM (active); in [3], 45 µM (active); in test [4], 77.3 µM (active); in test [6], 102 µM (active); in test [7], 38.6 µM (active); in test [8], 20 µM (active). Also, the AC50 in test [9] was 72 µM (active). The outcome in test [2] and in test [5] was inactive.
On to `CC1=CC(=O)CC(C)(C)C1`, for which the call in [1], in [2], in test [3], in test [4], in test [5] and in [6] was inactive. The compound was called inactive in test [7], in test [8] and in test [9].
`COc1ccc2sc(C(=O)Nc3nnn[nH]3)c(OC(C)C)c2c1`: the call in test [1], in [2], in test [3], in test [4], in test [5] and in [6] was inactive. Besides, the result in test [7] and in test [8] was inactive. In test [9], the half-maximal activity concentration (AC50) was 39.9 µM (active).
Turning to `CC(C)c1cccc(C(C)C)c1N1C(=O)c2ccc(O)cc2C1=O`, the AC50 is 6.15 µM (active) in [1]; 87.5 µM (active) in test [3]; 4.05 µM (active) in [4]; 32.7 µM (active) in test [5]; 164 µM (active) in test [6]; 46.7 µM (active) in [7]. Also, the AC50 was 7.16 µM (active) in [8] and 57.7 µM (active) in [9]. For the same compound, in test [2], the compound was classed as inactive.
On to `CCOC(=O)c1ccc(C2CCC(NC[C@H](O)COc3ccc(O)c(NS(C)(=O)=O)c3)CC2)cc1` (stereo partly drawn), for which the compound was classed as inactive in test [1], in test [2] and in test [8]. For the same compound, the AC50 is 32.3 µM (active) in test [3]; 27.5 µM (active) in test [4]; 86.9 µM (active) in test [5]; 28.1 µM (active) in [6]; 26.2 µM (active) in [7]; 25 µM (active) in test [9].
`CNS(=O)(=O)c1cc(C(=O)N2CCC(CCN3C4CCC3CC(n3c(C)nc5ccccc53)C4)(c3cccc(F)c3)CC2)c(Cl)cc1F` (stereo not drawn): the result in test [1], in test [2] and in test [5] was inactive. Also, the AC50 in test [3] was 62.9 µM (active); in test [4], 40.9 µM (active); in [6], 62.7 µM (active); in test [7] it was 72.7 µM (active); in test [8], 78.9 µM (active); in test [9], 24 µM (active).
In the case of `O=C(O)c1cc(N=Nc2ccc(S(=O)(=O)Nc3ccccn3)cc2)ccc1O`, the outcome in test [1], in test [2], in [3], in test [4], in test [6] and in test [7] was inactive. Besides, the compound was classed as inactive in test [8] and in test [9]. For the same compound, the AC50 in test [5] was 95.9 µM (active).
For the compound `O=C(O)CC(O)C(=O)O` (stereo not drawn), the call in test [1], in test [2], in [3], in test [4], in test [5] and in test [6] was inactive. Further, the compound was classed as inactive in test [7], in test [8] and in test [9].
Turning to `CC(C)CCO`, the outcome in [1], in test [2], in test [3], in test [4], in [5] and in test [6] was inactive. Also, the compound was classed as inactive in test [7], in [8] and in [9].
In the case of `O=C(O)c1cccc(N(Cc2cccnc2)c2ccc(OC(F)F)c(OC(F)F)c2)c1`, the call in test [1], in test [2] and in test [8] was inactive. The AC50 in [3] is 43.6 µM (active); in [4], 10.4 µM (active); in test [5], 0.0349 µM (active); in test [6], 13.3 µM (active); in [7], 5.63 µM (active); in test [9] it was 23.5 µM (active).
Take `CCOCCOCCOCCO`: the outcome in test [1], in [2], in test [3], in test [4], in [5] and in test [6] was inactive. For the same compound, the compound was called inactive in [7], in test [8] and in test [9].
On to `C1=CCCC=CCCC=CCC1`, for which the compound was called inactive in [1], in test [2], in [3], in [4], in test [5] and in test [6]. The call in test [7], in test [8] and in [9] was inactive.
For `Cn1c(=O)c2c(ncn2C)n(C)c1=O`, the compound was classed as inactive in test [1], in test [2], in [3], in test [4], in test [5] and in test [6]. Further, the result in [7], in test [8] and in test [9] was inactive.
In the case of `CC(O)CN(CCN(CC(C)O)CC(C)O)CC(C)O` (stereo not drawn), the compound was classed as inactive in test [1], in test [2], in [3], in [4], in [5] and in test [6]. In addition, the compound was called inactive in [7], in test [8] and in test [9].
For `CC(C)=CCC/C(C)=C\CO`, the compound was classed as inactive in test [1], in test [2], in test [3], in [4], in [5] and in test [6]. The call in test [7], in test [8] and in [9] was inactive.
On to `CC(C)CCCCCCOC(=O)c1ccc(C(=O)OCCCCCCC(C)C)c(C(=O)OCCCCCCC(C)C)c1`, for which the compound was classed as inactive in [1], in test [2], in [3], in test [4], in test [5] and in [6]. Also, the outcome in test [7], in test [8] and in test [9] was inactive.
With `CCc1cc(SCc2sc(-c3ccc(C(F)(F)F)cc3)nc2CN2CCN(c3ccc(OC)cc3)CC2)ccc1OCC(=O)O`, the outcome in [1], in test [2], in test [5], in [6] and in test [8] was inactive. The half-maximal activity concentration (AC50) is 49.7 µM (active) in test [3], 55.9 µM (active) in test [4], 84 µM (active) in test [7] and 39.5 µM (active) in test [9].
For the compound `COCCOc1cc2cc(C(=O)NC3CCN(C(C)C)CC3)n(CC(=O)Nc3ccc(Cl)cn3)c2cn1`, the compound was classed as inactive in test [1], in [2], in [5], in test [7] and in [8]. The AC50 in [3] is 74 µM (active); in test [4], 89.4 µM (active); in [6], 93.1 µM (active); in [9] it was 93.1 µM (active).
Turning to `CCCCCCCCO`, the call in test [1], in [2], in test [3], in test [4], in test [5] and in test [6] was inactive. Moreover, the result in test [7], in [8] and in test [9] was inactive.
Regarding `CC(C)CC(C)(O)C#CC(C)(O)CC(C)C` (stereo not drawn), the compound was called inactive in [1], in test [2], in [3], in test [4], in test [5] and in [6]. Further, the result in test [7], in [8] and in test [9] was inactive.
For `O=P(OC(CCl)CCl)(OC(CCl)CCl)OC(CCl)CCl`, the compound was called inactive in test [1], in test [5] and in test [7]. The AC50 was 48 µM (active) in test [2]; 55.6 µM (active) in test [3]; 44.9 µM (active) in [4]; 49.4 µM (active) in test [6]; 49.1 µM (active) in test [8]; 47.1 µM (active) in [9].
Regarding `CC1(C)C(=O)N(Br)C(=O)N1Br`, the call in test [1], in test [2], in test [3], in test [4], in test [5] and in test [6] was inactive. In addition, the outcome in [7], in test [8] and in test [9] was inactive.

By AC50 is commonly meant the midpoint of the concentration-response curve, whichever way the signal moves.
